Assay [1] can be described thus: qHTS assay to identify small molecule antagonists of the progesterone receptor (PR) signaling pathway - cell viability counter screen (AID 1346798). Note: series mostly up to about 92 µM; nearly all actives have a fitted effect of over 50% in size. An outline of the steps:
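Measures cytotoxicity in parallel with the PR antagonist reporter read: HEK293T PR-UAS-bla cells get compound and R5020 for 16 hr, and remaining viable cells are quantified by CellTiter-Glo luminescence.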

A short description of assay [2]: qHTS assay to identify small molecule agonists of the progesterone receptor (PR) signaling pathway - cell viability counter screen (AID 1346799; calls by dose curve; note: nearly all actives have a fitted effect of over 45% in size). The essentials:
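Using the same plates as the PR reporter screen, HEK293T PR-UAS-bla cells received compounds for 16 hr at 37C and were then lysed with CellTiter-Glo; luminescence was read 30 min later at room temperature.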

Assay [3] in a line: qHTS assay to identify small molecule antagonists of the TGF-beta/Smad signaling pathway - cell viability counter screen (AID 1346824). Note: nearly all actives have a fitted effect of over 50% in size. An outline of the steps:
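SBE-bla HEK 293T cells were plated overnight at 37 C, then given compounds in DMSO plus TGF-beta1 (added as 0.25 ng/mL solution) for 5 hr. After the bla read, CellTiter-Glo was added to the same wells and luminescence read after 30 min at room temperature.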
For orientation: Quantitative high-throughput screening tests each substance at several concentrations.

Assay [4] is described as follows: qHTS assay to identify small molecule agonists of the TGF-beta/Smad signaling pathway - cell viability counter screen (AID 1346829). Note: top concentration of the series differs between compounds; nearly all actives have a fitted effect of over 45% in size. The essentials: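 Same-well cytotoxicity: CellTiter-Glo added after the 2 hr room-temperature beta-lactamase substrate step, luminescence measured 30 min later; cells had 5 hr of compound at 37 C.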
Assay [5] is described as follows: qHTS assay to identify small molecule agonists of the TGF-beta/Smad signaling pathway (AID 1346859; active = well fitted activation curve with a large enough effect in the signal ratio in the repeat runs, not every such curve was filed as active; the % refers to the signal ratio; note: series mostly up to about 77 µM). An outline of the steps: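 Beta-lactamase reporter activity downstream of Smad binding elements was measured in stably transfected HEK 293T cells; compounds were incubated for 5 hr, substrate for 2 hr at room temperature.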
Assay [6] deals with Thyrotropin-releasing hormone receptor (Homo sapiens) (UniProt P34981). Description: qHTS assay to identify small molecule antagonists of the thyrotropin-releasing hormone receptor (TRHR) signaling pathway (AID 1346877; active = well fitted inhibition curve with a large enough effect in the repeat runs, not every such curve was filed as active; note: series mostly up to about 51 µM). An outline of the steps: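 TRHR-expressing HEK293 cells were seeded, cultured 18 h at 37 °C, then loaded with calcium dye for 2 h. Compounds were pre-incubated 5 min at room temperature before 1 nM TRH (final) was added, and kinetic fluorescence was recorded for 3 min.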
Chain of Thyrotropin-releasing hormone receptor (Homo sapiens) (P34981 whole entry, looked up): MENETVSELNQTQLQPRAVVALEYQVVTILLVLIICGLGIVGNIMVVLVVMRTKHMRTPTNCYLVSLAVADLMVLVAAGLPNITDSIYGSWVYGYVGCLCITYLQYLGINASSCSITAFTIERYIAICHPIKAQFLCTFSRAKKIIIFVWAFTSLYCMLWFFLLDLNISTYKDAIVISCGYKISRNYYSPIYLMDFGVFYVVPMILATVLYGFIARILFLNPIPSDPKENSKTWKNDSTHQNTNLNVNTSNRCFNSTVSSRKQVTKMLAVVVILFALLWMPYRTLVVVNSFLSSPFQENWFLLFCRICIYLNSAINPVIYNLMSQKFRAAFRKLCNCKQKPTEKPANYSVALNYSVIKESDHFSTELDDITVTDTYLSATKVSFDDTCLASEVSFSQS

Assay [7] has the same target. Description: qHTS assay to identify small molecule agonists of the thyrotropin-releasing hormone receptor (TRHR) signaling pathway (AID 1346891; calls by dose curve; note: series mostly up to about 58 µM). The essentials: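 Overnight-plated (18 h, 37 °C, 5% CO2) TRHR-Hek293 cells; 2 h calcium dye at 37 °C; compound in DMSO; 3-min kinetic fluorescence read.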
Assay [8] is described as follows: Human pregnane X receptor (PXR) small molecule agonists, qHTS cell viability counter screen (AID 1346977). Note: nearly all actives have a fitted effect of over 50% in size. The essentials:
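After a 5hr pre-incubation, PXR-Luc HepG2 cells received compounds plus positive control in DMSO and were kept 24hr at 37C. Cell viability was quantified by fluorescence from CellTiter-Fluor added for the final hour.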

The nature of assay [9]: Caspase-3/7 induction in HepG2 cells by small molecules, qHTS assay (AID 1346978). Note: nearly all actives have a fitted effect of over 15% in size. An outline of the steps:
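Wild-type HepG2 cells (2,000/well) were settled 5 h at 37 C, 5% CO2, then exposed to compounds in DMSO for 17 h. Caspase-3/7 activity was read by luminescence 30 min after adding Caspase-Glo 3/7 reagent at room temperature.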

A short description of assay [10]: Caspase-3/7 induction in CHO-K1 cells by small molecules, qHTS cell viability counter screen (AID 1346979). Note: nearly all actives have a fitted effect of over 35% in size. The essentials:
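Multiplexed with Caspase-Glo 3/7 in CHO-K1 cells, this counter screen added CellTiter-Fluor after 16hr of compound exposure and recorded fluorescence 1hr later.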

Assay [11] can be described thus: Caspase-3/7 induction in CHO-K1 cells by small molecules, qHTS assay (AID 1346980). Note: nearly all actives have a fitted effect of over 15% in size. An outline of the steps:
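Wild-type cells were seeded at 1,500 per well and settled 5 hr at 37 C, 5% CO2, then exposed to DMSO-dissolved compounds for 17 hr. Caspase-Glo 3/7 reagent was added, and luminescence was read after 30min at room temperature.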

Assay [12] in a line: Caspase-3/7 induction in HepG2 cells by small molecules, qHTS cell viability counter screen (AID 1346981). Note: series mostly up to about 92 µM; nearly all actives have a fitted effect of over 30% in size. The essentials:
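Wild-type HepG2 cells (2,000/well) were allowed to settle for 5 hr at 37 C, 5% CO2, then dosed with compounds in DMSO by pin transfer. After 16 hr at 37 C, CellTiter-Fluor was added and fluorescence read 1 hr later.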

Assay [13] has as its target Progesterone receptor (Homo sapiens) (UniProt P06401). Kind of assay: qHTS assay to identify small molecule agonists of the progesterone receptor (PR) signaling pathway (AID 1346784; calls by dose curve; note: nearly all actives have a fitted effect of over 30% in size). An outline of the steps: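 Seed PR-UAS-bla HEK 293T cells (2% charcoal-stripped FBS), incubate 6 hr at 37C; add compounds in DMSO, 16 hr at 37C; add LiveBLAzer B/G substrate, 2 hr RT; read fluorescence intensity.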

Assay [14] deals with Nuclear receptor subfamily 1 group I member 2 (Homo sapiens) (UniProt O75469). Kind of assay: Human pregnane X receptor (PXR) small molecule agonists, qHTS assay (AID 1346982). Note: nearly all actives have a fitted effect of over 35% in size. Note: potency is the fitted concentration of half-maximal effect. The essentials:
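PXR-Luc HepG2 cells (CYP3A4 promoter-driven luciferase) were seeded in medium with 5% charcoal-stripped FBS, left 5 hr at 37 C, then exposed to compounds in DMSO for 24 hr. Luminescence was read after ONE-Glo addition.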

Assay [15] has as its target Acetylcholinesterase (Homo sapiens) (UniProt P22303). Kind of assay: Acetylcholinesterase (AChE) small molecule antagonists: colormetric cell-based qHTS assay (AID 1347395; calls by dose curve; note: nearly all actives have a fitted effect of over 30% in size). An outline of the steps: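 In this cell-based qHTS, attached SH-SY5Y cells were treated with test chemicals for 30 min, after which acetylthiocholine hydrolysis was followed by DTNB colour development over 90 min at 37 C.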

Assay [16] has the same target. Description: Acetylcholinesterase (AChE) small molecule antagonists: enzyme-based qHTS assay (AID 1347397; calls by dose curve; note: nearly all actives have a fitted effect of over 55% in size). Particulars: Potency: AChE enzyme activity inhibition. An outline of the steps: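 Recombinant human AChE, dispensed at 50 mU/mL, was preincubated with Tox21 10K compounds or DMSO vehicle for 30 min at room temperature. DTNB plus acetylthiocholine was then added, and thiocholine was measured colorimetrically after a further 10 min.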

The target of assay [17] is Progesterone receptor (Homo sapiens) (UniProt P06401). Kind of assay: qHTS assay to identify small molecule antagonists of the progesterone receptor (PR) signaling pathway (AID 1346795; active = well fitted inhibition curve with a large enough effect in the signal ratio in the repeat runs, not every such curve was filed as active; the % refers to the signal ratio). The essentials:
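Screening used a GripTite HEK293T line with PR-responsive UAS-beta-lactamase. Cells were challenged with compound in the presence of 1 nM R5020 final for 16 hr at 37C; B/G FRET substrate, 2 hr room temperature, fluorescence.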

Assay [18] concerns the target Nuclear receptor subfamily 1 group I member 2 (Rattus norvegicus) (UniProt Q9R1A7). Kind of assay: Rat pregnane X receptor (rPXR) activation by small molecules, qHTS assay (AID 1346983). Note: nearly all actives have a fitted effect of over 20% in size. The note with it: rPXR luciferase reporter cells, One-Glo luminescence, 24 h; max activation: stronger effect = higher value. The essentials: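 Cell-based rPXR luciferase reporter assay, 2,000 cells per well, rested 5hr at 37 C before compound addition in DMSO, then 24 hr at 37 C. One-Glo reagent was added and luminescence read after 30 min at room temperature.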

Assay [19] has as its target Nuclear receptor subfamily 1 group I member 2 (Homo sapiens) (UniProt O75469). Description: CYP3A4 induction through human pregnane X receptor (PXR) by small molecules, qHTS assay (AID 1346984). Note: nearly all actives have a fitted effect of over 40% in size. The essentials:
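DPX-2 cells (HepG2 co-transfected with PXR and CYP3A4 promoter-luciferase) treated with compounds 24 h at 37C; luciferin-IPA CYP3A4 substrate 3uM final added for 3 h, then One-Glo; luminescence read. qHTS format.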

Unmarked numbers belong to inactive results. Results filed as inconclusive are left out. Calls of active or inactive are those of the source. Unless noted, calls come from the whole dose curve; as a rule, active = well fitted curve in the direction sought with a large enough effect in the repeat runs; inconclusive = weak or mixed curves; inactive = no such curve, though single readings can be large; an effect the other way counts as inactive or inconclusive.
% is set by controls: 0 for no effect and ±100 for the full control effect.

Chain of Progesterone receptor (Homo sapiens) (P06401 whole entry, looked up): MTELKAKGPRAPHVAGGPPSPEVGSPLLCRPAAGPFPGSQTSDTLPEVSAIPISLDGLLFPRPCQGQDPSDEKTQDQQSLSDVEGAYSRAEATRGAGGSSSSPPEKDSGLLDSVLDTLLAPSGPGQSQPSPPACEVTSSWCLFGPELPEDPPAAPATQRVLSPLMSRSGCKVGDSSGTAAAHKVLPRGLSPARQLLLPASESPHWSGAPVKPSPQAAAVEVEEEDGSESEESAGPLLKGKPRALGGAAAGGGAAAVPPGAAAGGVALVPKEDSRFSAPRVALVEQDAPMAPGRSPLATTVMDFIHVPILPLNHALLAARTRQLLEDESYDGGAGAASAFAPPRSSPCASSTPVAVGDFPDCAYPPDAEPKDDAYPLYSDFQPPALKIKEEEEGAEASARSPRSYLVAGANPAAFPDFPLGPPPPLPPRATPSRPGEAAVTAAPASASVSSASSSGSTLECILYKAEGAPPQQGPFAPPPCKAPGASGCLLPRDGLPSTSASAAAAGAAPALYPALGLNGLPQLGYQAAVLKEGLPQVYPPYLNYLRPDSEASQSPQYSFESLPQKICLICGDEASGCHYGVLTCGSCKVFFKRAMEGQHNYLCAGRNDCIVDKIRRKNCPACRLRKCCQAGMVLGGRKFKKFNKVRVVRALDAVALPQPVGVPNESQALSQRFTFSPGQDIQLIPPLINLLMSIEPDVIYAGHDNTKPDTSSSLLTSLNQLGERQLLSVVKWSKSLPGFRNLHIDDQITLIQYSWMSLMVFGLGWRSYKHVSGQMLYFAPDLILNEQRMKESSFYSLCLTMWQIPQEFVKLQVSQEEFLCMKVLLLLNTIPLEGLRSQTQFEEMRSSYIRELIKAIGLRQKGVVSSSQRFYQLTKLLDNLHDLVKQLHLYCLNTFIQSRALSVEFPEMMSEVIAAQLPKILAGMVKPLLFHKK
Chain of Nuclear receptor subfamily 1 group I member 2 (Homo sapiens) (O75469 whole entry, looked up): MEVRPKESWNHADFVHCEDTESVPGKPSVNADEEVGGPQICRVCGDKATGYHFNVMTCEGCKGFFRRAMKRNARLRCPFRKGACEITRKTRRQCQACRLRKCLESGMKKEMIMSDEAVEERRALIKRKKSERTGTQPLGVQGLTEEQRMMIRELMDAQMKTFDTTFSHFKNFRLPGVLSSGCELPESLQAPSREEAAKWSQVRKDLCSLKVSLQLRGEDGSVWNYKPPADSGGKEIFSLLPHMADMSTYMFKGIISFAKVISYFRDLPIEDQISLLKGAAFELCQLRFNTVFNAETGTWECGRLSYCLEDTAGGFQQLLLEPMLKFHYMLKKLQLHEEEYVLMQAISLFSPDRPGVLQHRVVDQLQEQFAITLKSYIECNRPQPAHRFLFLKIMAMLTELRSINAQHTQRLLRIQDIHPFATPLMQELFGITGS
Chain of Acetylcholinesterase (Homo sapiens) (P22303 whole entry, looked up): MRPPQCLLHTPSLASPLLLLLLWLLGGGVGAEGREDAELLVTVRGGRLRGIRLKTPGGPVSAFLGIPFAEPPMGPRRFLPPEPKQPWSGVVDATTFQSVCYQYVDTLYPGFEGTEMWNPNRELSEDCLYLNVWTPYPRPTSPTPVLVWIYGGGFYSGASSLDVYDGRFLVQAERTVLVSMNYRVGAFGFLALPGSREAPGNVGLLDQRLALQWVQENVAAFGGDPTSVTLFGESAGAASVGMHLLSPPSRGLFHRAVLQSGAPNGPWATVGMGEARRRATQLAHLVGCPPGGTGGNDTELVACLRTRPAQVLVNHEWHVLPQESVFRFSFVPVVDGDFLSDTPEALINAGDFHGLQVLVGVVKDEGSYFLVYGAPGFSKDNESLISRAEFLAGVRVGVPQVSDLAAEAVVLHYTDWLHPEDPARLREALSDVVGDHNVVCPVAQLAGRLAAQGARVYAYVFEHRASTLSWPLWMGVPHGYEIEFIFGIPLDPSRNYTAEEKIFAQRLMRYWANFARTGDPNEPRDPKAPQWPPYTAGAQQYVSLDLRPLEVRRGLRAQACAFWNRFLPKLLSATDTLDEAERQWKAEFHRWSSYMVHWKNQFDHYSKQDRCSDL
Chain of Nuclear receptor subfamily 1 group I member 2 (Rattus norvegicus) (Q9R1A7 whole entry, looked up): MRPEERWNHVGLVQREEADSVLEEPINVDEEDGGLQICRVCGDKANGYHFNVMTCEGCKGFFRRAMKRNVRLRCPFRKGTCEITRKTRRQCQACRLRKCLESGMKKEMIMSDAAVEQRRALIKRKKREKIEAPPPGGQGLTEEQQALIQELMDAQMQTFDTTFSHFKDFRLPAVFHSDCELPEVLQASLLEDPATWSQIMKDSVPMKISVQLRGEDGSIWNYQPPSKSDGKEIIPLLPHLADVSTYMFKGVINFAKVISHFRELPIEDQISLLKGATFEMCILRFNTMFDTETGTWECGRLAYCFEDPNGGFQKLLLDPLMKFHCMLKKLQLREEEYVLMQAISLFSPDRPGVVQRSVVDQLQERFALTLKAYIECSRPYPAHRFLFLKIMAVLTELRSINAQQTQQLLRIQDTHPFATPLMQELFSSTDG

Regarding `CN/C(=N\[N+](=O)[O-])NCC1CCOC1` (configuration not stated), the Potency result in [1], in assay [2], in [3], in assay [8], in assay [9] and in [10] was “inactive” throughout. Also, the Potency entry in assay [11] and in assay [12] was “inactive” each time. For the same compound, the result in [4], in assay [5], in assay [6] and in assay [7] was inactive.

Regarding `COC(=O)C(C)Oc1ccc(Oc2ccc(Cl)cc2Cl)cc1` (configuration not stated), the Potency result in assay [13], in assay [1], in [3], in assay [8], in assay [9] and in [10] was “inactive” in each case. Besides, the Potency entry in assay [11], in assay [12], in assay [14], in [15] and in assay [16] was “inactive” throughout. Besides, the outcome in assay [4] and in [5] was inactive.

As for `COC(C)(C)C`, the Potency result in assay [17], in [1], in assay [3], in assay [8], in [9] and in [10] was “inactive” in each case. In addition, the Potency result in assay [11], in [12], in assay [14] and in assay [16] was “inactive” throughout. Besides, the outcome in assay [4] and in [5] was inactive.

`O=[N+]([O-])c1cccc2c([N+](=O)[O-])cccc12`: the Potency entry in [17], in assay [3], in assay [8], in [9], in assay [10] and in assay [11] was “inactive” throughout. In addition, the Potency entry in assay [12], in assay [14], in assay [15] and in assay [16] was “inactive” throughout. Besides, the result in assay [4], in assay [5], in [6] and in [7] was inactive.

For the compound `C[C@]1(O)CC[C@H]2[C@@H]3CCC4=CC(=O)CC[C@]4(C)[C@@]3(F)[C@@H](O)C[C@@]21C`, the Potency result in assay [1], in assay [8], in assay [9], in [10], in assay [11] and in assay [12] was “inactive” in each case. Also, the Potency result in [15] and in assay [16] was “inactive” throughout. Also, the outcome in assay [4] and in assay [5] was inactive. Also, in assay [14], the Potency is 48.9 µM (active).

Regarding `CC(COc1ccc(Oc2ccccc2)cc1)Oc1ccccn1` (configuration not stated), the Potency entry in assay [13], in assay [3], in assay [8], in assay [9], in [10] and in [11] was “inactive” each time. Besides, the Potency result in [12], in assay [15] and in [16] was “inactive” each time. Moreover, the outcome in assay [5], in assay [6] and in assay [7] was inactive. Moreover, the Potency in assay [14] is 17.2 µM (active).

For `Cc1ncc2n1-c1ccc(Cl)cc1C(c1ccccc1F)=NC2`, the Potency entry in assay [13], in assay [3], in assay [8], in [9], in [10] and in assay [11] was “inactive” in each case. The Potency result in assay [12], in assay [19], in assay [15] and in [16] was “inactive” in each case. Also, the compound was called inactive in assay [5] and in [7]. Moreover, in assay [14], the Potency is 33.5 µM (active). Besides, in [18], the max activation was 11.3%.

On to `CCNc1nc(NC(C)C)nc(OC)n1`, for which the Potency entry in assay [1], in assay [8], in assay [9], in [10], in assay [11] and in assay [12] was “inactive” throughout. Further, the Potency result in [15] and in [16] was “inactive” each time. Also, the compound was called inactive in assay [4], in assay [5], in assay [6] and in assay [7]. The Potency in assay [14] was 27.3 µM (active).
